# Columns and labels:
# Test in all cases: thermal shift delta Tm vs DMSO control; higher = stronger stabilization (binding)
# Details in all cases: 12.5 µM; protein concentration 2 µM
# [1] = tested on: LOC_OS02G45750-cb003
# Procedure, shortened: (§1)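 Heating from 25°C to 95°C at 0.05°C/s, fluorescence was recorded for 19.5 μl wells of 2 μM E. coli-expressed, purified rice kinase domain in 100 mM potassium phosphate pH 7.5, 150 mM NaCl, 10% glycerol and 5 × SYPRO Orange with compound in DMSO. Boltzmann fits gave melting temperatures for this differential scanning fluorimetry assay. The shift reported is the mean of three replicates against the DMSO-only protein.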
# [2] = tested on: LOC_OS02G54510-cb004
# Procedure, shortened: as §1
# [3] = tested on: LOC_OS03G04050-cb001
# Procedure, shortened: as §1
# [4] = tested on: LOC_OS03G12390-cb001
# Procedure, shortened: as §1
# [5] = tested on: LOC_OS03G27990-cb004
# Procedure, shortened: as §1
# [6] = tested on: LOC_OS03G50450-cb001
# Procedure, shortened: as §1
# [7] = tested on: LOC_OS03G50810-cb003
# Procedure, shortened: as §1
# [8] = tested on: LOC_OS04G35114-cb001
# Procedure, shortened: as §1
# [9] = tested on: T1, LOC_OS04G38480-cb003
# T1 sequence (whole entry): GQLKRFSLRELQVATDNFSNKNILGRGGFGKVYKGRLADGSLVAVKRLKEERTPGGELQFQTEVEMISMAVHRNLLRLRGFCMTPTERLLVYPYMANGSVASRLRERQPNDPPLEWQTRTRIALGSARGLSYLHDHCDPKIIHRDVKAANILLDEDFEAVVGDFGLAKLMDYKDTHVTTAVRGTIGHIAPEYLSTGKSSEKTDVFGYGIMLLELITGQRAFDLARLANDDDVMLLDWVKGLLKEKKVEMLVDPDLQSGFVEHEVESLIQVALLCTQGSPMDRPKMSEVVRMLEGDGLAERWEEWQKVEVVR
# Procedure, shortened: as §1
# [10] = tested on: T2, LOC_OS04G41100-cb001
# T2 sequence (whole entry): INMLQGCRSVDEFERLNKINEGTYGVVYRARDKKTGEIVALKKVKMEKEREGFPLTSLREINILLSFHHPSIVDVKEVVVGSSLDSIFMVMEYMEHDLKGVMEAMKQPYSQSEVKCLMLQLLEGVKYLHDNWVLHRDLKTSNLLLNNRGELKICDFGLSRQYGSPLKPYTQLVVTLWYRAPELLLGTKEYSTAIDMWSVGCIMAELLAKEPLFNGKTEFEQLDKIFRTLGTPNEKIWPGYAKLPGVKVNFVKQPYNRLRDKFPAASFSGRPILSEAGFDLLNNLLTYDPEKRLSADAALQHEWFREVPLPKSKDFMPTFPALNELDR
# Procedure, shortened: as §1
# 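Further: purified Escherichia coli-expressed rice kinase domain construct.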
structure (smiles),measurement,setting,value
CNC(=O)c1ccccc1Nc1cc(Nc2ccc(N3CCOCC3)cc2OC)ncc1C(F)(F)F,thermal shift delta Tm,[1],5.48 °C
same,thermal shift delta Tm,[2],0.23 °C
same,thermal shift delta Tm,[3],0.62 °C
same,thermal shift delta Tm,[4],7.78 °C
same,thermal shift delta Tm,[5],3.73 °C
same,thermal shift delta Tm,[6],0.25 °C
same,thermal shift delta Tm,[7],1.97 °C
same,thermal shift delta Tm,[8],6.3 °C
same,thermal shift delta Tm,[9],3.08 °C
same,thermal shift delta Tm,[10],0.19 °C
"Cc1[nH]c(/C=C2\C(=O)Nc3ccccc32)c(C)c1CCC(=O)O [Orantinib (TSU-68, SU6668)]",thermal shift delta Tm,[1],0 °C
same,thermal shift delta Tm,[2],2.74 °C
same,thermal shift delta Tm,[3],0.04 °C
same,thermal shift delta Tm,[4],9.53 °C
same,thermal shift delta Tm,[5],0.65 °C
same,thermal shift delta Tm,[6],5.03 °C
same,thermal shift delta Tm,[7],0 °C
same,thermal shift delta Tm,[8],8.78 °C
same,thermal shift delta Tm,[9],4.57 °C
same,thermal shift delta Tm,[10],0.53 °C
Nc1ccc(C(=O)Nc2cccc(-c3nc(N4CCOCC4)c4oc5ncccc5c4n3)c2)cn1,thermal shift delta Tm,[1],0.01 °C
same,thermal shift delta Tm,[2],0.01 °C
same,thermal shift delta Tm,[3],1.54 °C
same,thermal shift delta Tm,[4],0.36 °C
same,thermal shift delta Tm,[5],0.09 °C
same,thermal shift delta Tm,[6],0.25 °C
same,thermal shift delta Tm,[7],0.09 °C
same,thermal shift delta Tm,[8],0.9 °C
same,thermal shift delta Tm,[9],0.66 °C
same,thermal shift delta Tm,[10],0.52 °C
O=C1NCCc2[nH]c(-c3ccncc3)cc21,thermal shift delta Tm,[1],0.39 °C
same,thermal shift delta Tm,[2],0.14 °C
same,thermal shift delta Tm,[3],0.37 °C
same,thermal shift delta Tm,[4],3.14 °C
same,thermal shift delta Tm,[5],0.51 °C
same,thermal shift delta Tm,[6],0.87 °C
same,thermal shift delta Tm,[7],0.45 °C
same,thermal shift delta Tm,[8],0.84 °C
same,thermal shift delta Tm,[9],0.45 °C
same,thermal shift delta Tm,[10],1.14 °C
CN1CCN(c2nc(C3=C(c4c[nH]c5ccccc45)C(=O)NC3=O)c3ccccc3n2)CC1 [Sotrastaurin],thermal shift delta Tm,[1],1.74 °C
same,thermal shift delta Tm,[2],0.21 °C
same,thermal shift delta Tm,[3],0.22 °C
same,thermal shift delta Tm,[4],0.18 °C
same,thermal shift delta Tm,[5],0.49 °C
same,thermal shift delta Tm,[6],0.36 °C
same,thermal shift delta Tm,[7],1.38 °C
same,thermal shift delta Tm,[8],1.49 °C
same,thermal shift delta Tm,[9],0.76 °C
same,thermal shift delta Tm,[10],0.51 °C
"Cc1cc(Nc2ncnc3ccc(NC4=NC(C)(C)CO4)cc23)ccc1Oc1ccn2ncnc2c1 [Irbinitinib (ARRY-380, ONT-380)]",thermal shift delta Tm,[1],0 °C
same,thermal shift delta Tm,[2],0.14 °C
same,thermal shift delta Tm,[3],0.65 °C
same,thermal shift delta Tm,[4],-3.39 °C
same,thermal shift delta Tm,[5],-0.73 °C
same,thermal shift delta Tm,[6],-0.45 °C
same,thermal shift delta Tm,[7],-0.83 °C
same,thermal shift delta Tm,[8],-1.83 °C
same,thermal shift delta Tm,[9],0.82 °C
same,thermal shift delta Tm,[10],0.49 °C
C#Cc1cccc(Nc2ncnc3cc(OCCOC)c(OCCO)cc23)c1,thermal shift delta Tm,[1],3.92 °C
same,thermal shift delta Tm,[2],0.67 °C
same,thermal shift delta Tm,[3],0.26 °C
same,thermal shift delta Tm,[4],2.39 °C
same,thermal shift delta Tm,[5],0.08 °C
same,thermal shift delta Tm,[6],0.13 °C
same,thermal shift delta Tm,[7],0.83 °C
same,thermal shift delta Tm,[8],6.33 °C
same,thermal shift delta Tm,[9],1.21 °C
same,thermal shift delta Tm,[10],0.13 °C
CCN1/C(=C/C(C)=O)Sc2ccc(OC)cc21,thermal shift delta Tm,[1],0.78 °C
same,thermal shift delta Tm,[2],0.02 °C
same,thermal shift delta Tm,[3],0.22 °C
same,thermal shift delta Tm,[4],0.14 °C
same,thermal shift delta Tm,[5],0.03 °C
same,thermal shift delta Tm,[6],0.66 °C
same,thermal shift delta Tm,[7],0.32 °C
same,thermal shift delta Tm,[8],0.67 °C
same,thermal shift delta Tm,[9],0.6 °C
same,thermal shift delta Tm,[10],0.55 °C
COc1cc(Nc2ncc(F)c(Nc3ccc4c(n3)N(COP(=O)(O)O)C(=O)C(C)(C)O4)n2)cc(OC)c1OC [R788 (Fostamatinib) Disodium],thermal shift delta Tm,[1],2.5 °C
same,thermal shift delta Tm,[2],0.47 °C
same,thermal shift delta Tm,[3],0.33 °C
same,thermal shift delta Tm,[4],1.17 °C
same,thermal shift delta Tm,[5],1.08 °C
same,thermal shift delta Tm,[6],7.52 °C
same,thermal shift delta Tm,[7],2.27 °C
same,thermal shift delta Tm,[8],2.02 °C
same,thermal shift delta Tm,[9],2.06 °C
same,thermal shift delta Tm,[10],0.34 °C
OCCn1cc(-c2ccc3c(c2)CC/C3=N\O)c(-c2ccncc2)n1,thermal shift delta Tm,[1],0.34 °C
same,thermal shift delta Tm,[2],0.15 °C
same,thermal shift delta Tm,[3],0.48 °C
same,thermal shift delta Tm,[4],0.53 °C
same,thermal shift delta Tm,[5],0 °C
same,thermal shift delta Tm,[6],0.31 °C
same,thermal shift delta Tm,[7],0.5 °C
same,thermal shift delta Tm,[8],0.11 °C
same,thermal shift delta Tm,[9],0.49 °C
same,thermal shift delta Tm,[10],0.67 °C

# Reference: the supplement of paper PMC9694430
